Experimental data: PubChem BioAssay (EPA / NIEHS)
Inconclusive results are not listed. Calls of active or inactive are those of the source. How the source made its calls: active means hit-call score of the fitted dose curve at least 0.9, where 1 is the maximum; inconclusive means response in the unintended direction; inactive means score below 0.9.

Columns and labels:
[1] = biological target: Cellular tumor antigen p53 (Homo sapiens) (UniProt P04637); assay: TOX21_p53_BLA_p2_ratio: Tox21 HCT-116 p53 Agonism Beta-lactamase Assay, Ratio, Phase 2 (AID 2283592)
Chain of Cellular tumor antigen p53 (Homo sapiens) (P04637 whole entry, looked up): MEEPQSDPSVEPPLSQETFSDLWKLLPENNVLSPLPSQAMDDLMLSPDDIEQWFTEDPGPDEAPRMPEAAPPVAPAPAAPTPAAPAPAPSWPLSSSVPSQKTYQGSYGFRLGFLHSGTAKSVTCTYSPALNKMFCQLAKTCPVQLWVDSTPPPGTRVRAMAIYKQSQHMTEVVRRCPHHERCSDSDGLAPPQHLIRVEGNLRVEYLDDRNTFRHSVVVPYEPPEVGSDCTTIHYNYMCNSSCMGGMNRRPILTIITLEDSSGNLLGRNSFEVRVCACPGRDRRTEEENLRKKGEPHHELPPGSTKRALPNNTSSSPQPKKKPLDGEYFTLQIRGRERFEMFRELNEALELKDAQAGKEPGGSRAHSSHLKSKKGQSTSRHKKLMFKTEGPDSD
Method in brief: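 In this cell-based reporter format, HCT116 cells were dosed with chemicals delivered from DMSO by 217-fold dilution and incubated 16 h at 37C. Emission at 460 and 530 nm after 2 h CCF4-AM loading provided the ratio, fitted upward versus DMSO.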

[2] = TOX21_p53_BLA_p3_viability: Viability Assessment in the Tox21 HCT-116 p53 Agonism Beta-lactamase Assay, Phase 3 (AID 2283593);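 further: cells exposed to compound for 16 h before reading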
Method in brief: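 HCT116 cells, 4000/well, dosed 5 h after plating by pin transfer (217-fold dilution from DMSO stock) and incubated 16 h at 37C, 5% CO2. Viability read as ATP luminescence with CellTiter-Glo after 30 min at room temperature.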

[3] = biological target: Cellular tumor antigen p53 (Homo sapiens) (UniProt P04637); assay: TOX21_p53_BLA_p3_ratio: Tox21 HCT-116 p53 Agonism Beta-lactamase Assay, Ratio, Phase 3 (AID 2283596)
Method in brief: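 HCT116 p53-bla cells (4000/well) given compound in DMSO (217-fold dilution) after 5 h, incubated 16 h at 37C. CCF4-AM substrate 2 h at room temperature; 460/530 nm emission ratio, gain fitted against DMSO.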

[4] = TOX21_p53_BLA_p4_viability: Viability Assessment in the Tox21 HCT-116 p53 Agonism Beta-lactamase Assay, Phase 4 (AID 2283597);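 further: hits lower the luminescence signal meaning cytotoxicity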
Method in brief: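 We seeded HCT116 p53 reporter cells at 4000/well and waited 5 h. We then added compounds in DMSO at a 217-fold dilution and incubated for 16 h. Viability was read as CellTiter-Glo luminescence after 30 min at RT.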

[5] = biological target: Cellular tumor antigen p53 (Homo sapiens) (UniProt P04637); assay: TOX21_p53_BLA_p5_ratio: Tox21 HCT-116 p53 Agonism Beta-lactamase Assay, Ratio, Phase 5 (AID 2283599)
Method in brief: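 HCT-116 p53-bla cells (4000/well) plated 5 h, dosed with compound (217-fold DMSO dilution) for 16 h at 37 C; CCF4-AM substrate 2 h at room temperature. Activity is the 460/530 nm emission ratio (405 nm excitation), fitted in gain-of-signal direction versus DMSO.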

[6] = biological target: Cellular tumor antigen p53 (Homo sapiens) (UniProt P04637); assay: TOX21_p53_BLA_p4_ratio: Tox21 HCT-116 p53 Agonism Beta-lactamase Assay, Ratio, Phase 4 (AID 2283601)
Method in brief: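 HCT-116 p53 beta-lactamase reporter cells (4000/well) preincubated 5 h, then compound (217-fold dilution of DMSO stock) for 16 h at 37C. CCF4-AM substrate added 2 h at room temperature; 460/530 nm emission ratio fitted upward versus DMSO.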

[7] = TOX21_p53_BLA_p5_viability: Viability Assessment in the Tox21 HCT-116 p53 Agonism Beta-lactamase Assay, Phase 5 (AID 2283600)
Method in brief: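 Compounds, pinned from DMSO at 217-fold dilution, were left on the cells for 16 h. The viability endpoint was ATP content measured by CellTiter-Glo luminescence, where falling signal reflects cytotoxicity.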

| Compound | outcome [1] | outcome [2] | outcome [3] | outcome [4] | outcome [5] | outcome [6] | outcome [7] | AC50 [1] | AC50 [3] | AC50 [5] | AC50 [6] |
| --- | --- | --- | --- | --- | --- | --- | --- | --- | --- | --- | --- |
| CN1C[C@@H]2C[C@H]1CN2c1cc2c(cc1F)c(=O)c(C(=O)O)cn2C1CC1 | inactive | inactive | inactive | inactive | inactive | inactive | – | – | – | – | – |
| CC(=O)O[Si](C)(OC(C)=O)OC(C)=O | inactive | inactive | inactive | inactive | inactive | inactive | – | – | – | – | – |
| CCn1cc(C(=O)O)c(=O)c2cc(F)c(N3CCN(C)CC3)cc21 | inactive | inactive | inactive | inactive | inactive | inactive | inactive | – | – | – | – |
| Cc1cccc2c1cc1ccc3cccc4ccc2c1c34 | – | inactive | – | inactive | – | – | – | 0.801 µM (active) | 2.77 µM (active) | 2.33 µM (active) | 0.44 µM (active) |
